High-throughput results (PubChem)
Shown are actives, neighbours in structure and some others; about 3.9% of the full set was active somewhere.
HSF1 inhib: HSF1 inhibitors in luciferase reporter cells, primary screen, cell-based, NIH3T3, luminescence. AID 2098, 2009. activity change, negative = inhibition, % at 7.5 µM (by protocol). actives 0.77% (n = 300,000). NIH3T3-HGL HSE-luciferase, MG132-induced, luminescence 8 h; hits give low values;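 active means more than half of replicate wells show activity change below -50%, luminescence cut by over half; inconclusive means some wells, but at most half, below -50%; inactive means no replicate well below -50%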;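 further: luciferase reports HSF-1 transcriptional activity via heat shock element; 0% = median of DMSO wells and -100% = zero luminescence signal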
HSF-1 act: HSF-1 activators, primary screen, NIH3T3-HGL cells, MG132 stress, luminescence, single point; NIH3T3-HGL HSF-1 luciferase reporter, 8 h; 100% = twice DMSO control signal; activation, % at 9 µM; actives 1.7% (n = 300,000);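 active means mean replicate activation of at least 50% with a set share of replicates each reaching 50%; inconclusive means only one of those two conditions met; inactive means mean below 50% and too few replicates reaching it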;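 further: 0% = median of the neutral control wells and 100% = twice that signal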
Wnt bcat act: Wnt/beta-catenin pathway activators, primary screen, cell-based, plate reader, single point; AID 743398, 2014; Wnt/beta-catenin reporter cell assay, activator; actives 1.2% (n = 300,000); activation, % at 9.35 µM; in the data active means activation above about 30%, passing the limit was not always enough; inconclusive means no clear call, values can overlap the other calls;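 further: 0% = neutral control wells and 100% = positive control wells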
MITF act: activators of MITF-driven TRPM1 promoter reporter, primary screen, cell-based, SK-MEL-5, luciferase, single point; SK-MEL-5 TRPM1-promoter luciferase, 24 h; % of positive control, neutral wells = 0; activation, % at 12.5 µM; actives 0.75% (n = 300,000); AID 588334, 2011;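 active means mean activation of at least 80% with every replicate also reaching 80%; inconclusive means mean reaches 80% but some replicate falls short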;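 further: 0% = neutral control wells and 100% = parthenolide positive control wells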
esBAF inh: Bmi1 luciferase reporter increase in mESCs, primary screen, esBAF inhibitor project, mouse ES cells, Bmi1 luciferase knock-in, single point | 24 h; 100% = twice the neutral-well signal | reporter increase, % at 12.5 µM | actives 2% (n = 350,000) | AID 602393, 2012; in the data active means activation above about 40%; inconclusive means no clear call, values can overlap the other calls;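 further: 0% = median of the plate's neutral control wells and 100% = double that signal; a rise in the Bmi1 reporter signal indicates esBAF inhibition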
* marks the source's active call; other numbers are inactive results; ? = inconclusive; · = no result given.

SMILES	HSF1 inhib	HSF-1 act	Wnt bcat act	MITF act	esBAF inh
O=C(Nc1cccc(F)c1)c1ccc(-c2ccccc2Cl)o1	25.4	39.3	·	60.1	75.2*
C[C@@H]1CN([C@H](C)CO)C(=O)Cc2cc(NS(C)(=O)=O)ccc2O[C@H]1CN(C)Cc1ccc(Cl)c(Cl)c1	·	·	·	·	0.1
Cc1ccc(C(=O)NN2C(=O)C3C4c5ccccc5C(c5ccccc54)[C@@H]3C2=O)cc1 (stereo partly specified)	2.7	27.4	·	16.0	·
CC1CN(C(=O)CSc2nc(-c3ccc(F)cc3)cs2)CC(C)O1 (stereo unspecified)	15.2	-4.1	-2.6	8.3	-4.4
O=[N+]([O-])c1ccccc1OCCCOc1cccc2cccnc12	27.7	55.5*	12.8	·	59.7*
CCOC(=O)c1nn(-c2ccc(F)cc2)cc1O	-5.7	2.5	19.8	92.2*	·
CCOC(=O)c1sc(NC(=O)Nc2ccccc2F)nc1C	-73.8*	-79.6	-2.8	13.8	-64.8
O=c1c2ccccc2sc2nc(C3CCCCC3)n(Cc3ccco3)c(=O)c12	84.3	85.6*	·	·	5.0
Cc1ccc(C(c2nc3ccccc3[nH]2)n2c(-c3ccccc3)nc3ccccc32)cc1 (stereo unspecified)	·	·	-1.0	·	70.0*
COCC(=O)N1[C@@H](CO)[C@@H]2c3ccccc3N(C(=O)c3ccccc3F)C[C@@H]21	·	·	·	·	-0.5
CC(=O)Nc1ccc(NC(=O)C(C)Sc2nnc(-c3ccc4c(c3)OCO4)o2)cc1 (stereo unspecified)	·	·	17.4	48.1	29.0
CC(C)NS(=O)(=O)c1ccc(OCC(=O)N2CCCC2)c(Cl)c1	-53.5*	-62.4	·	-3.3	2.4
CC(C)CNC(=O)CSc1nc2nn(-c3ccccc3)c(=O)c-2c2n1CCCCC2	-3.9	8.2	39.9*	5.9	·
Cc1ccc2nc(-c3ccc(NC(=O)Cc4cccs4)cc3)[nH]c2c1	36.8	75.8*	15.2	42.5	31.8
O=c1cc(-c2ccccc2)c2c(O)cc(O)cc2o1	-13.3	-2.3	-0.3	3.8	4.0
Cc1cc(C)c2nc(NC(=O)c3ccc(OCC4CCCO4)cc3)sc2c1 (stereo unspecified)	14.4	34.7	-1.3	-31.4	·
COc1cccc(C(=O)Nc2cccc(-c3ccc(N4CCOCC4)nn3)c2)c1	9.8	15.7	22.4	136.9*	66.6*
O=C(Nc1cccc(Cl)c1)c1nc[nH]c1C(=O)N1CCc2ccccc2C1	·	·	-1.5	-9.1	-1.8
CC1CCc2c(sc3ncn(CCO)c(=O)c23)C1 (stereo unspecified)	5.9	30.5	10.6	73.9	53.0*
Cc1cc(C)c(NC(=O)COC(=O)C23CC4CC(CC(O)(C4)C2)C3)c(Cl)c1	·	·	4.1	0.1	4.5
COCCn1c(N)c(N(Cc2ccccc2)C(=O)c2ccc(C#N)cc2)c(=O)[nH]c1=O	12.8	55.3*	1.7	3.5	-5.6
c1ccc(-c2nc3ccccn3c2NCc2ccc3c(c2)OCO3)cc1	14.4	25.8	·	5.6	6.3
CCOC(=O)c1sc(Nc2ccccc2Cl)nc1C	25.8	46.2	39.0*	49.4	65.4*
O=C(COc1cccnc1[N+](=O)[O-])Nc1ccc2c(c1)CCC2	-1.8	-3.1	5.3	3.5	·
COCC(=O)N(C)C[C@@H]1Oc2ncc(-c3ccc(C)cc3)cc2C(=O)N([C@H](C)CO)C[C@H]1C	·	·	·	·	4.1
SMILES	HSF1 inhib	HSF-1 act	Wnt bcat act	MITF act	esBAF inh
O=C(CSc1nnc(-c2cccc(F)c2)o1)N1CCOCC1	2.9	2.1	4.1	37.9	25.9
O=C(COC(=O)c1ccccc1SCC(=O)N1CCCC1)NC1CCS(=O)(=O)C1 (stereo unspecified)	-71.3*	-78.0	1.9	3.1	0.6
Clc1ccc(CN=C2Nc3ccccc3CS2)cc1	57.1	65.8*	63.6*	·	55.6*
Cc1ccc(-c2noc(-c3ccccc3F)n2)cc1	29.7	43.4	57.1*	12.1	-15.5
C=CCc1ccccc1OCC(=O)O	-9.1	-13.7	33.6*	-11.0	·
O=C(C1CC1)N1C[C@@H]2[C@H](c3ccccc31)[C@H](CO)N2Cc1ccccc1Cl	·	·	·	·	1.1
CNC(=O)/C(C#N)=C/c1ccc(-c2ccc(OC)cc2[N+](=O)[O-])o1	-89.3*	-90.8	16.6	21.8	12.4
CC(C)(C)c1ccc(C(=O)NCCOc2ccccc2)cc1	-67.9*	-67.6	3.9	·	-43.0
O=C(Nc1ccc2ncccc2c1)c1ccccc1Br	14.3	8.1	·	·	110.1*
NS(=O)(=O)c1ccc(NS(=O)(=O)c2ccc(NC(=S)Nc3ccccc3)cc2)cc1	30.1	53.8*	·	0.9	·
O=C(Nc1cccc(Cl)c1)N1CCc2ccccc2C1	12.0	40.0	1.7	·	50.1*
CO[C@@H]1CN(C)C(=O)c2ccc(NC(=O)c3ccccc3)cc2OC[C@@H](C)N(CC2CC2)C[C@H]1C	·	·	·	·	-1.8
COc1ccc(NC(=O)N(C)C[C@H]2OCCCC[C@@H](C)Oc3ccc(NC(=O)Nc4c(C)noc4C)cc3C(=O)N([C@@H](C)CO)C[C@H]2C)cc1	·	·	·	·	-3.2
COc1ccc(NC(=O)N(C)C[C@H]2OCCCC[C@H](C)Oc3ccc(NC(=O)C4CCCCC4)cc3C(=O)N([C@@H](C)CO)C[C@@H]2C)cc1	·	·	·	·	0.5
CC(C)c1ccc(NC(=O)COc2ccc(F)cc2C(=O)c2cnn(-c3ccccc3)c2)cc1	33.9	60.4*	·	39.5	·
CC(C)COC(=O)N(C)C[C@H]1OCc2cnnn2CCCC(=O)N([C@@H](C)CO)C[C@@H]1C	·	·	·	·	-1.1
CO[C@@H]1CN(C)C(=O)c2ccc(NC(C)=O)cc2OC[C@@H](C)N(C(=O)c2ccncc2)C[C@H]1C	·	·	·	·	-0.7
COc1ccccc1C(=O)N1C[C@H]2[C@@H](c3ccccc31)[C@H](CO)N2C(=O)Nc1ccccc1	·	·	·	·	-5.1
O=C(Nc1cccc(F)c1)Nc1ccc(Cl)cn1	10.8	-0.6	13.8	74.3	31.9
O=C(COC(=O)Cc1c(Cl)cccc1Cl)Nc1ccc(OC(F)(F)F)cc1	-83.6*	-86.3	-4.9	-17.4	·
CCOc1cc(N2CCOCC2)c(OCC)cc1NC(=O)Cc1cccc2ccccc12	74.4	121.2*	-0.4	-5.0	18.3
C[C@@H]1CN([C@H](C)CO)C(=O)c2cc(-c3ccncc3)cnc2O[C@@H]1CN(C)S(=O)(=O)c1ccc(F)cc1	·	·	·	·	2.4
OCCNCc1ccc(OCc2ccc(Cl)cc2Cl)cc1	16.6	26.1	33.8*	23.7	18.1
COCCNC(=O)c1ccc2c3n(nc2c1)-c1ccc(C)cc1CO3	7.7	10.2	43.1*	?	79.5*
O=C1C2C3C=CC(CC3)C2C(=O)N1/N=C/c1c[nH]c2ccccc12 (stereo unspecified)	10.0	17.1	0.5	50.2	61.4*
CCSC1(SCC)N=C(N)C2(C#N)C(c3ccc(F)cc3)C12C#N (stereo unspecified)	74.1	82.5*	·	-82.4	0.1
S=C(NCc1ccco1)N/N=C/c1ccc(Cl)cc1	35.3	94.6*	0.1	-0.2	·
Cc1ccccc1NC(=S)N/N=C/C(C)c1ccccc1 (stereo unspecified)	0.1	-12.1	-2.0	0.9	9.7
Cc1cc(O)c(NC(=O)c2ccco2)cc1C	8.4	-7.5	21.8	25.5	46.7*
